Active and inactive are the calls of the source. How the source made its calls: active means hit-call score of the fitted dose curve at least 0.9, where 1 is the maximum; inactive means score below 0.9.

Results on 13 compounds are retold here after PubChem BioAssay (EPA / NIEHS).

Read-out in assay [1]: TIMP metallopeptidase inhibitor 2 (TIMP2), TIMP2 (gene 7077)
The assay is described as follows: BSK_KF3CT_TIMP2: BioMAP Diversity Plus: KF3CT Assay for TIMP metallopeptidase inhibitor 2 (TIMP2) Biomarker Activity (AID 2283071). The conditions noted are these: primary human keratinocytes with fibroblasts; actives raise or lower the signal. In short, it runs like this: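 Cells: human keratinocytes co-cultured with foreskin fibroblasts. Treat with chemical, 24 h. Measure TIMP-2 by ELISA; fit curves bidirectionally vs DMSO baseline.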

Read-out in assay [2]: Transforming growth factor beta 1 (TGFb1), TGFB1 (gene 7040)
The assay is described as follows: BSK_KF3CT_TGFb1: BioMAP Diversity Plus: KF3CT Assay for Transforming growth factor beta 1 (TGFb1) Biomarker Activity (AID 2283072). The conditions noted are these: primary human keratinocytes with fibroblasts; actives raise or lower the signal. The method, boiled down:
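Primary human skin cells (keratinocytes, foreskin fibroblasts) were co-cultured, exposed to test chemical and sampled at 24 h. TGF-b1 levels were measured by ELISA and fitted bidirectionally relative to DMSO.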

Read-out in assay [3]: Matrix Metallopeptidase 9 (MMP9), MMP9 (gene 4318)
Nature of the assay: BSK_KF3CT_MMP9: BioMAP Diversity Plus: KF3CT Assay for Matrix Metallopeptidase 9 (MMP9) Biomarker Activity (AID 2283074).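 On AC50: MMP9 protein level quantified by ELISA in the co-culture.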 Particulars: primary human keratinocytes with fibroblasts; actives raise or lower the signal. The method, boiled down: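 Keratinocyte plus foreskin fibroblast human primary skin co-culture was dosed with chemical and MMP-9 was quantified by ELISA 24 h later. Bidirectional curve fitting used DMSO as negative control and activity baseline.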

Read-out in assay [4]: urokinase plasminogen activator (uPA), PLAU (gene 5328)
Nature of the assay: BSK_KF3CT_uPA: BioMAP Diversity Plus: KF3CT Assay for urokinase plasminogen activator (uPA) Biomarker Activity (AID 2283075). The conditions noted are these: primary human keratinocytes with fibroblasts; actives raise or lower the signal. The method, boiled down: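 Human keratinocyte plus foreskin fibroblast primary co-culture exposed to chemical for 24 h. uPA levels were quantified by ELISA, and activity was fitted bidirectionally against a DMSO negative-control baseline.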

Read-out in assay [5]: CD40, CD40 (gene 958)
The assay is described as follows: BSK_LPS_CD40: BioMAP Diversity Plus: LPS Assay for CD40 Biomarker Activity (AID 2283076). Particulars: primary human HUVEC with PBMC; actives raise or lower the signal. In short, it runs like this: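 In the LPS system of human endothelial cells with peripheral blood mononuclear cells, CD40 levels were read by ELISA 24 h post-treatment. Signal changes in either direction were fitted against the DMSO baseline, with parallel SRB protein staining.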

Read-out in assay [6]: E-selectin (Homo sapiens) (UniProt P16581)
Nature of the assay: BSK_LPS_Eselectin: BioMAP Diversity Plus: LPS Assay for Eselectin Biomarker Activity (AID 2283077). Particulars: primary human HUVEC with PBMC; actives raise or lower the signal. In short, it runs like this: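 E-selectin ELISA on LPS-stimulated endothelial cell/PBMC co-cultures, read 24 h post-treatment; gains and losses fitted against DMSO. Parallel SRB staining (0.1% SRB after 10% TCA fixation, 560 nm) flags overt cytotoxicity.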

Read-out in assay [7]: Interleukin-8 (IL8), CXCL8 (gene 3576)
Nature of the assay: BSK_LPS_IL8: BioMAP Diversity Plus: LPS Assay for Interleukin-8 (IL8) Biomarker Activity (AID 2283078). Particulars: primary human HUVEC with PBMC; actives raise or lower the signal. The method, boiled down:
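ELISA read-out of IL-8 after 24 h chemical treatment of LPS-activated endothelial/PBMC human primary co-cultures. Changes either up or down relative to DMSO; overt cytotoxicity checked by sulforhodamine B staining in parallel wells.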

Assay [8] in a line: BSK_LPS_SRB: Viability Assessment in the BioMAP Diversity Plus: LPS Assay (AID 2283079).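 Further: total protein by sulforhodamine B absorbance as a cytotoxicity measure; measured one day after compound addition; fitted in both directions against DMSO so loss or gain of signal counts.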 The conditions noted are these: primary human HUVEC with PBMC. In short, it runs like this:
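SRB viability endpoint: cells fixed with 10% TCA, stained with 0.1% SRB, read at 560 nm, 24 h post-dose. HUVEC/PBMC co-culture; signal change in either direction scored relative to DMSO.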

Read-out in assay [9]: Interleukin-1 alpha (IL1a), IL1A (gene 3552)
Nature of the assay: BSK_LPS_IL1a: BioMAP Diversity Plus: LPS Assay for Interleukin-1 alpha (IL1a) Biomarker Activity (AID 2283080). Particulars: primary human HUVEC with PBMC; actives raise or lower the signal. The method, boiled down:
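Readout is IL-1a level by ELISA, 24 h post-dose, fitted as gain or loss relative to DMSO. System: LPS-activated human primary co-culture of vascular endothelium and peripheral blood mononuclear cells, with parallel SRB total-protein cytotoxicity.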

Read-out in assay [10]: C-C motif chemokine 2 (Homo sapiens) (UniProt P13500)
The assay is described as follows: BSK_KF3CT_MCP1: BioMAP Diversity Plus: KF3CT Assay for Monocyte Chemoattractant Protein 1 (MCP1/CCL2) Biomarker Activity (AID 2283073). Particulars: primary human keratinocytes with fibroblasts; actives raise or lower the signal. The method, boiled down:
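ELISA read-out of MCP-1, 24 h post-dose, in primary human skin keratinocytes co-cultured with fibroblasts. Parallel SRB staining monitors cytotoxicity; changes fitted both directions relative to DMSO.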

Sequence of E-selectin (Homo sapiens) (P16581 whole entry, looked up): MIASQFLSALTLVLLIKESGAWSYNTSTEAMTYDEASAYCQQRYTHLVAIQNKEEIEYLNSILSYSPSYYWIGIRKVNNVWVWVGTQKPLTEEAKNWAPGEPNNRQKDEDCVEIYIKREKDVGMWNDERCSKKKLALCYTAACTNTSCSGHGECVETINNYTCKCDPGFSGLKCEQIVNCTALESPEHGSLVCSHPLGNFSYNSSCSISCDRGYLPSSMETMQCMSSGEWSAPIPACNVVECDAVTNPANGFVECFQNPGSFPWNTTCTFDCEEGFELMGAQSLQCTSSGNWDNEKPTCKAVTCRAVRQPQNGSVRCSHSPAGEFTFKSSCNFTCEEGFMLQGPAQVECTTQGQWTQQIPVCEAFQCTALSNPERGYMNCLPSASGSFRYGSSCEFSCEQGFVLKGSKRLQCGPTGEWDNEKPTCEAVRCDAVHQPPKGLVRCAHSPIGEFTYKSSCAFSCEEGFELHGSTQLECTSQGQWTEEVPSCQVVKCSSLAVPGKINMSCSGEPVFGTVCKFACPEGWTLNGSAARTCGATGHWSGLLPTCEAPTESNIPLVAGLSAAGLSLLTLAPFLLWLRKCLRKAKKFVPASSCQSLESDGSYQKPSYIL

As to `CCCCN(CCCC)C(=S)[S-].CCCCN(CCCC)C(=S)[S-].[Ni+2]`, the result in assay [1], in [2], in assay [3], in assay [4], in assay [5] and in assay [6] was inactive. Besides, the outcome in [7], in assay [8] and in assay [9] was inactive.
As a reminder, the AC50 is the concentration at which the activity in the assay is half-maximal. Regarding `CCOP(=O)(OCC)OC(=CCl)c1ccc(Cl)cc1Cl`, the AC50 in assay [1] was 25.7 µM (active); in assay [2], 27.1 µM (active); in assay [10], 20 µM (active); in [3], 31.9 µM (active); in assay [4], 33.2 µM (active); in [5], 20 µM (active). The outcome in [6], in assay [7], in [8] and in assay [9] was inactive.
As for `CCCCCCCCCCCCc1cccc(S(=O)(=O)O)c1`, the AC50 was 25.3 µM (active) in assay [2], 28.7 µM (active) in assay [10], 18 µM (active) in assay [3] and 29.6 µM (active) in [4]. Besides, the outcome in assay [5], in assay [6], in [7], in assay [8] and in assay [9] was inactive.
As to `Nc1c(Oc2ccccc2)cc(O)c2c1C(=O)c1ccccc1C2=O`, the AC50 in assay [1] was 0.549 µM (active). Moreover, the outcome in [2], in assay [10], in assay [3], in assay [4], in assay [5] and in [6] was inactive. For the same compound, the outcome in [7], in assay [8] and in [9] was inactive.
Turning to `CCOC(=O)C(SP(=S)(OC)OC)c1ccccc1` (configuration not stated), the outcome in assay [1], in [10], in assay [3], in assay [4], in [5] and in assay [6] was inactive. In addition, the result in assay [7], in assay [8] and in [9] was inactive. Besides, in assay [2], the AC50 is 20 µM (active).
Take `CC(C)(C)c1cc([N+](=O)[O-])cc(C(C)(C)C)c1O`: the half-maximal activity concentration (AC50) was 20 µM (active) in assay [1]; 30.7 µM (active) in assay [10]; 11.3 µM (active) in assay [3]; 0.492 µM (active) in assay [5]; 0.345 µM (active) in assay [6]; 0.683 µM (active) in assay [8]. In addition, the result in assay [2], in assay [4], in [7] and in assay [9] was inactive.
For `CCCCCCCCCCCCN(C)C`, the result in [1], in [2], in [10], in assay [3], in [4] and in assay [5] was inactive. In addition, the result in [6], in assay [7], in assay [8] and in assay [9] was inactive.
For `CC(C)O.CC(C)O.OCCN(CCO)CCO.OCCN(CCO)CCO.[Ti]`, the result in [1], in assay [2], in [10], in assay [3], in [4] and in assay [5] was inactive. The outcome in assay [6], in [7], in assay [8] and in [9] was inactive.
Consider `O=C(O)COc1cc(Cl)c(Cl)cc1Cl`, for which the outcome in assay [1], in assay [2], in assay [10], in assay [3], in [4] and in assay [5] was inactive. Also, the result in assay [6], in assay [7], in assay [8] and in assay [9] was inactive.
With `CN(C)C(=S)S`, the outcome in assay [1], in [2], in [3], in assay [4], in assay [5] and in assay [6] was inactive. In addition, the result in [7], in assay [8] and in assay [9] was inactive.
`NC(=O)CCl`: the outcome in assay [1], in assay [2], in [10], in assay [3], in assay [4] and in assay [5] was inactive. In addition, the result in [6], in [7], in assay [8] and in assay [9] was inactive.
`Cc1ccccc1OP(=O)(Oc1ccccc1C)Oc1ccccc1C`: the concentration at half-maximal activity (AC50) is 5.54 µM (active) in [1]; 12.1 µM (active) in [10]; 5.56 µM (active) in assay [3]; 20 µM (active) in assay [4]; 9.38 µM (active) in assay [5]; 9.59 µM (active) in assay [6]. Besides, the concentration at half-maximal activity (AC50) in [7] is 12.6 µM (active); in assay [8] it was 12.3 µM (active); in [9] it was 11 µM (active). For the same compound, the result in assay [2] was inactive.
With `[Cl][Sn]([c]1ccccc1)([c]1ccccc1)[c]1ccccc1`, the AC50 in assay [1] was 0.209 µM (active); in assay [2], 0.0622 µM (active); in assay [10], 0.19 µM (active); in assay [3], 0.0692 µM (active); in assay [4], 0.168 µM (active); in [5], 0.117 µM (active). Also, the AC50 in assay [6] is 0.305 µM (active); in assay [7], 0.577 µM (active); in assay [8], 1.08 µM (active); in [9], 0.154 µM (active).
